INS-1E GSIS act – GLuc luminescence reporter in INS-1E cells, primary screen for activators of glucose-dependent secretion of insulin; INS-1E GLuc reporter insulin secretion, 2-3 h; activation, % at 16.6 µM; 370,000 compounds, 0.61% hits;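 active = lowest replicate activation of at least 40%, so every replicate reaches that level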;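 also: 0% = median of neutral control wells and 100% = median of IBMX positive control wells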
CFTR F508del cor – CFTR F508del correction in bronchial cells; 350,000 compounds, 0.36% hits; activity (quench increase), % at 7.58 µM; AID 720511; CFBE cells, YFP halide quenching; stimulated with forskolin plus potentiator P3; % fluorescence drop versus neutral controls;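 active = mean added fluorescence quench of at least 8% versus neutral control, with both replicates also reaching 8%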;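 also: cells transiently co-express mutant CFTR-F508del with the halide-sensitive YFP; corrector assay measuring rescue of mutant channel to the surface after 24 h compound exposure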
Wnt bcat act – Wnt/beta-catenin pathway activation; 300,000 compounds, 1.2% hits; activation, % at 9.35 µM; Wnt/beta-catenin reporter cell assay, activator, plate reader; in the data active = activation above about 30%, passing the limit was not always enough;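 also: 0% = neutral control wells and 100% = positive control wells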
Env fusion inh – inhibitors of HIV Env-mediated cell fusion; inhibition, % at 12.3 µM; 360,000 compounds, 1.1% hits; HeLa-JRFL Env/CEM21 cell fusion, luciferase;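 active = mean replicate inhibition score of at least 50 and every replicate individually at or above 50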;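 also: 0% = plate neutral controls and 100% = maraviroc near 300 nM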
MITF TRPM1 HTS – MITF TRPM1 promoter activation in melanoma cells. 300,000 compounds, 0.75% hits. activation, % at 12.5 µM. SK-MEL-5 TRPM1-promoter luciferase, 24 h; % of positive control, neutral wells = 0. AID 588334;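 active = mean activation of at least 80% with every replicate also reaching 80%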;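 also: 0% = neutral control wells and 100% = parthenolide positive control wells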
Numbers without * were called inactive; [ ] = another dose, or the depositor's remark. In the library only some 2.7% were active in any assay of this set; here they are far more common.

Screening CC[C@@]1(C(=O)OC)N[C@H](CN(C)S(=O)(=O)c2ccc(-c3ccccc3)cc2)[C@@H]2C(=O)N(Cc3ccccc3)C(=O)[C@@H]21 returned CFTR F508del cor 0, Wnt bcat act 2, Env fusion inh 138* and MITF TRPM1 HTS 1.
Cc1ccc(-c2nnc(-c3cccc(Br)c3)o2)cc1 was read as Wnt bcat act 52*, Env fusion inh -136 and MITF TRPM1 HTS 53.
`CC(=O)c1cccc(Nc2nc(-c3cccc([N+](=O)[O-])c3)cs2)c1` gave Wnt bcat act 13, Env fusion inh 72* and MITF TRPM1 HTS 69.
For COc1cccc(-c2nc(CS(=O)(=O)CC(=O)NCCC(C)C)c(C)o2)c1 the results were CFTR F508del cor 1, Wnt bcat act 38*, Env fusion inh 28 and MITF TRPM1 HTS -7.
COc1ccc(CN(C)C[C@H]2OCCCC[C@H](C)Oc3ccc(NS(=O)(=O)c4ccc(F)cc4)cc3C(=O)N([C@H](C)CO)C[C@H]2C)cc1 was read as INS-1E GSIS act -23, CFTR F508del cor 4 and Env fusion inh -13[16.7 µM].
Screening CN(C)N=Nc1ccc(S(N)(=O)=O)cc1 returned INS-1E GSIS act 0, Wnt bcat act -1, Env fusion inh -19 and MITF TRPM1 HTS -4.
For COc1cccc(CNC(=O)C[C@@H]2C=C[C@H](NC(=O)C3CCC3)[C@H](CO)O2)c1 the results were INS-1E GSIS act 17, CFTR F508del cor 0 and Env fusion inh 65*[16.7 µM].
C=CCNC(=O)Nc1ccc2oc(C)nc2c1 was read as INS-1E GSIS act 2 and MITF TRPM1 HTS 9.
O=C(O)c1cccnc1SCCc1ccccc1 was read as Wnt bcat act 36* and Env fusion inh -66.
Screening C[C@H](CO)N1C[C@H](C)[C@H](CN(C)C(=O)Nc2ccc(F)cc2)Oc2ccc(NC(=O)C3CCCCC3)cc2CC1=O returned INS-1E GSIS act 4, CFTR F508del cor 2 and Env fusion inh -7[16.7 µM].
For Cc1ccc(C)c(OCc2cc(C(=O)N3CC[C@@H]4CCCC[C@H]4C3)no2)c1 the results were INS-1E GSIS act -8, CFTR F508del cor -6, Wnt bcat act 17, Env fusion inh -11 and MITF TRPM1 HTS 22.
CCN(CC)S(=O)(=O)c1ccc(N2CCOCC2)c(NC(=O)COc2ccc(Cl)cc2)c1 was read as INS-1E GSIS act -16, CFTR F508del cor -2, Wnt bcat act -4, Env fusion inh -79 and MITF TRPM1 HTS 5.
Screening COc1ccc(S(=O)(=O)Nc2ccc3c(c2)C(=O)N(C)C[C@H](OC)[C@@H](C)CN[C@@H](C)CO3)cc1 returned INS-1E GSIS act -4, CFTR F508del cor 0 and Env fusion inh -7[16.7 µM].
CNC(=O)C[C@H]1CC[C@@H]2[C@@H](COc3ccc(NC(=O)c4ccc(F)cc4)cc3C(=O)N2C)O1 was read as INS-1E GSIS act -1, CFTR F508del cor 1 and Env fusion inh -11[16.7 µM].
`C[C@@H]1CN([C@@H](C)CO)C(=O)c2cc(NC(=O)CCN3CCOCC3)ccc2O[C@@H]1CN(C)Cc1ccc2c(c1)OCO2` gave INS-1E GSIS act -3, CFTR F508del cor -3 and Env fusion inh -24[16.7 µM].
Screening Cc1ccc(S(=O)(=O)N2CC3(O)CN(C(=O)OC(C)C)N(C(=O)OC(C)C)CC3(OC(=O)NC3CCCC3)C2)cc1 (stereo unspecified) returned INS-1E GSIS act -40, CFTR F508del cor -3, Wnt bcat act -4 and Env fusion inh 75*.
For COc1ccc(NC(=O)N(C)C[C@H]2Oc3ccc(NS(=O)(=O)c4ccc(F)cc4)cc3CC(=O)N([C@H](C)CO)C[C@H]2C)cc1 the results were INS-1E GSIS act 1, CFTR F508del cor 1 and Env fusion inh 15[16.7 µM].
`Oc1ccccc1C=NN=C1c2ccccc2-c2ccccc21` gave INS-1E GSIS act 6, CFTR F508del cor -1, Wnt bcat act inconclusive, Env fusion inh -16 and MITF TRPM1 HTS 40.
`COc1ccccc1-c1ccc2c(c1)C(C)(Cc1cc(Cl)ccc1C(F)(F)F)C(=O)N2` (stereo unspecified) gave INS-1E GSIS act 6, CFTR F508del cor -3, Wnt bcat act -2 and Env fusion inh -3.
Screening COc1ccccc1C#Cc1ccc([C@H]2[C@H]3CN(C(=O)C4CC4)CCCCN3[C@H]2CO)cc1 returned CFTR F508del cor 4.
Screening C[C@H](CO)N1C[C@H](C)[C@H](CN(C)S(=O)(=O)c2ccccc2)Oc2ccc(NS(=O)(=O)c3ccc(F)cc3)cc2CC1=O returned INS-1E GSIS act -12, CFTR F508del cor -1 and Env fusion inh 58*[16.7 µM].
`C=CCN1C(=O)/C(=C\C=C2\N(C)c3ccccc3C2(C)C)SC1=S` gave INS-1E GSIS act -7, CFTR F508del cor 5, Wnt bcat act -12, Env fusion inh 1 and MITF TRPM1 HTS -13.
For CCc1cccc(NC(=O)C2CCCN2S(=O)(=O)c2ccc3c(c2)CC(C)N3C(C)=O)c1 (stereo unspecified) the results were INS-1E GSIS act -12, CFTR F508del cor -1, Wnt bcat act 1, Env fusion inh 61* and MITF TRPM1 HTS 4.
`COc1ccc(NS(=O)(=O)c2cc(NC(=O)Cc3c(F)cccc3Cl)ccc2OC)cc1` gave INS-1E GSIS act -26, CFTR F508del cor 19*, Wnt bcat act -2, Env fusion inh -9 and MITF TRPM1 HTS 6.
`CO[C@H]1CN(C)C(=O)c2ccc(NC(=O)C3CCOCC3)cc2OC[C@@H](C)N(CC2CC2)C[C@H]1C` gave INS-1E GSIS act 10 and CFTR F508del cor -1.
For COc1ccc(-c2c(S(=O)(=O)c3ccccc3)cnn2-c2ccccc2)cc1 the results were Env fusion inh 63* and MITF TRPM1 HTS -1.
COc1ccc(C2C3CCCCC3(O)CCN2C(=O)c2cccs2)cc1 (stereo unspecified) was read as INS-1E GSIS act 48*, Wnt bcat act 0 and MITF TRPM1 HTS 7.
CC(CN(C)Cc1ccccc1)OC(=O)c1cccs1 (stereo unspecified) was read as Wnt bcat act 1, Env fusion inh -42 and MITF TRPM1 HTS -2.
For COc1cc(/C=C2\SC(=S)N(NC(=O)c3ccc(O)c(OC)c3)C2=O)ccc1O the results were INS-1E GSIS act -15, CFTR F508del cor -1, Wnt bcat act 3, Env fusion inh -9 and MITF TRPM1 HTS 24.
Screening CCC(C)(C)c1ccc(OCCCC[n+]2ccccc2)c(C(C)(C)CC)c1 returned INS-1E GSIS act -22, CFTR F508del cor 6, Wnt bcat act -19, Env fusion inh 77* and MITF TRPM1 HTS -99.
For Oc1ccc(/C=N/Nc2ncc(Cl)cc2Cl)cc1 the results were INS-1E GSIS act 33, CFTR F508del cor 0, Wnt bcat act 20, Env fusion inh -12 and MITF TRPM1 HTS 88*.
Screening COc1cc(SC)ccc1C(=O)Nc1cccc(C)n1 returned INS-1E GSIS act 17, CFTR F508del cor 1, Wnt bcat act 19, Env fusion inh -229 and MITF TRPM1 HTS 101*.
`Brc1ccc(/C=C/C=N/Nc2nc3ccccc3s2)cc1` gave INS-1E GSIS act -2, Env fusion inh -123 and MITF TRPM1 HTS 44.
For COCC(=O)N1[C@H](CO)[C@H](c2ccc(-c3ccccc3OC)cc2)C12CN(C(C)=O)C2 the results were INS-1E GSIS act -3 and CFTR F508del cor -1.
COc1ccc(CCNC(=O)CCC(=O)c2cccs2)cc1OC was read as INS-1E GSIS act 103*, CFTR F508del cor -1, Wnt bcat act -1, Env fusion inh 6 and MITF TRPM1 HTS 4.

Compound activity as filed in PubChem BioAssay.
